Bioassay records (PubChem BioAssay)
Compounds with a hit are over-represented: about 3.7% of the library has one in this group of screens.
CHT PAM – CHT positive allosteric modulators, primary screen, cell-based, membrane potential dye, choline EC20. High affinity choline transporter 1 (Homo sapiens), Q9GZV3. CHT-expressing cells; active compounds read high; LV-AA mutant CHT in HEK293 cells. B-score at 10 µM. 310,000 tested, 0.49% active. AID 488977, 2010;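 active = initial fluorescence not abnormally high and integrated response B-score, plate-corrected, over 3 SD above library mean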
ANO1 activ – TMEM16A chloride channel activators or potentiators, primary screen, cell-based, HTS; Anoctamin-1 (Mus musculus), Q8BHY3; HEK293 TMEM16A/YFP-H148Q/I152L, iodide quench fluorescence; active compounds read low; B-score at 10 µM; AID 623877, 2012; 340,000 tested, 0.3% active;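 active = fluorescence-ratio B-score plate-corrected deviation score at least 3 library SD below zero, with starting fluorescence score within 5 deviations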;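 note: channel opened by trigger with iodide after compound preincubation; score built on the fluorescence ratio of max minus min over baseline; more negative score means more quench and so TMEM16A activation or potentiation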
Target sequence (Q8BHY3 whole entry, looked up): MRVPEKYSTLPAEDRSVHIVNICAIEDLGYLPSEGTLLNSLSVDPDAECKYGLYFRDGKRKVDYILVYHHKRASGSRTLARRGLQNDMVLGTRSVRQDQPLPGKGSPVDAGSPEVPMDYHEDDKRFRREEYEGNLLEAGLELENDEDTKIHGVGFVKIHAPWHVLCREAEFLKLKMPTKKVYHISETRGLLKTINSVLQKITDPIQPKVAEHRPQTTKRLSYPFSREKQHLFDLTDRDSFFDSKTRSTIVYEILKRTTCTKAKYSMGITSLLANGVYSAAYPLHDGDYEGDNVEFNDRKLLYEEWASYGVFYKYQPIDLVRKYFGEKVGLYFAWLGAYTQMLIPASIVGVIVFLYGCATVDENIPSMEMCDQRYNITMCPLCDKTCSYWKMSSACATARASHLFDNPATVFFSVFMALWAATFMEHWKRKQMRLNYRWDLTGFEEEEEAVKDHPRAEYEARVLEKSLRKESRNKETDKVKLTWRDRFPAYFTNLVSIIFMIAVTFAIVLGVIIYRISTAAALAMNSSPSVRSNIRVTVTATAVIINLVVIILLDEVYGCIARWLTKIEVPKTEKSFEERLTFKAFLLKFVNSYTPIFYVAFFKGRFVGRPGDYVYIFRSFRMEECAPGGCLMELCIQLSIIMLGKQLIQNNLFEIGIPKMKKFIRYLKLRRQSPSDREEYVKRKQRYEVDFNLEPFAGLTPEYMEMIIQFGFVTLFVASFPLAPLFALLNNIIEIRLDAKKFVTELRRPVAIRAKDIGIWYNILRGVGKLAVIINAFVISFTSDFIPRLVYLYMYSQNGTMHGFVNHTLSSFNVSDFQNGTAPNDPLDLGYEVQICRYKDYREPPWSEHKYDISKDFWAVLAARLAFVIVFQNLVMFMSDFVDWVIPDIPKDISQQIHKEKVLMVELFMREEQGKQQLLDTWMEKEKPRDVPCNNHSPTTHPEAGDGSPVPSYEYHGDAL
TMEM16A inh – TMEM16A chloride channel inhibitors, primary screen, cell-based, HTS | HEK293 TMEM16A/YFP iodide influx fluorescence, ionomycin | normalized B-score (activity score, 25-100; higher = stronger inhibition) at 10 µM | AID 588511, 2011 | 310,000 tested, 1.2% active;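 active = ratio plate-corrected score three or more library SD toward inhibition, starting fluorescence score within five deviations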;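 note: score derived from kinetic fluorescence span divided by baseline fluorescence per well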
Kir21 block – inhibitors of mouse Kir2.1 inward-rectifier potassium channel; Inward rectifier potassium channel 2 (Mus musculus), P35561; HEK293-Kir2.1, FluxOR thallium flux fluorescence; active compounds read low; B-score at 10 µM; 310,000 tested, 0.85% active; AID 1672, 2009;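 active = fluorescence ratio B-score at or below minus 3 SD of library scores, with starting-brightness B-score within 2 SD, cut at about -4.2 in these data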;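 note: channel flux triggered by added potassium and thallium sulfate stimulus; B-score of peak minus minimum fluorescence over baseline after thallium stimulus; more negative B-score means stronger Kir2.1 block with less thallium influx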
CHT inh – inhibitors of human choline transporter CHT. AID 488975, 2010. 310,000 tested, 0.86% active. High affinity choline transporter 1 (Homo sapiens), Q9GZV3. CHT-expressing cells, membrane potential dye, choline response; active compounds read low. B-score at 10 µM;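 active = B-score over 3 SD under the library average, and starting fluorescence ratio not unusually high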;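 note: choline stimulus applied at its EC90 after an EC20 pre-addition; B-score computed on integrated fluorescence ratio after choline addition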
GPR7 antagonist – GPR7 receptor antagonists, primary screen, cell-based, fluorescence, single concentration; Neuropeptides B/W receptor type 1 (Homo sapiens), P48145; GPR7-expressing cells, fluorescence antagonist assay; inhibition, % at 4.4 µM; 290,000 tested, 1.1% active; in the data active = inhibition above about 16%, passing the limit was not always enough;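 note: cells stimulated with the agonist NPW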
CHT act confirm – CHT activators, confirmation, cell-based, membrane potential dye, duplicate; shares compounds with CHT PAM; CHT-expressing cells, membrane potential dye fluorescence (FDSS); % of choline EC20–EC90 response window; HEK293 expressing CHT LV-AA mutant; choline added at its EC20; activation, % at 10 µM; 2,500 tested, 91% active;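 active = primary screen active, with duplicate mean activation above negative control mean plus 3 SD, cut at about 11% in these data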
HEK293 MP dye – membrane potential response in parental HEK293 cells, counter-screen for CHT activator project, cell-based, membrane potential dye | shares compounds with CHT PAM | membrane potential dye fluorescence (FDSS); measured after EC20 choline addition | ratio readout change at 10 µM, hits read low | 2,500 tested, 62% active;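 active = duplicate-averaged ratio beyond 3 SD from buffer wells, up or down, though filed actives are nearly all decreases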
Large screens that a line does not name were inactive (follow-up assays come after a bar, where shown).

CCCc1nc2c(C)ccc(C)c2c(N)c1CC	none | CHT act confirm 55 | HEK293 MP dye -52
CS(=O)(=O)N(CC(=O)N1CCCC1)Cc1ccc(Cl)c(Cl)c1	none
Cc1ccc(/C=N/n2c(-c3ccco3)n[nH]c2=S)cc1	none
COc1ccc(CC2(C)OC(c3ccc(C)c([N+](=O)[O-])c3)=NN2C(C)=O)cc1 (stereo unspecified)	none | CHT act confirm 27 | HEK293 MP dye inactive
O=C(NCc1cccnc1)c1cccn2c(=O)c3sccc3nc12	CHT PAM 7.8 | CHT act confirm 54 | HEK293 MP dye -53
CC(=O)NS(=O)(=O)c1ccc(NC(=O)C(C)NS(=O)(=O)/C=C/c2ccccc2)cc1 (stereo unspecified)	none (no result: CHT PAM, TMEM16A inh, Kir21 block, CHT inh, GPR7 antagonist)
CC(=O)Nc1ccc(S(=O)(=O)N2CCN(S(=O)(=O)N3CCOCC3)CC2)cc1	none
CN1CCN(c2nc3c(c(=O)n(C)c(=O)n3C)n2CCSc2nc3ccccc3s2)CC1	CHT PAM 7.4 (no result: ANO1 activ, Kir21 block) | CHT act confirm 65 | HEK293 MP dye -46
COc1cc(S(=O)(=O)N(Cc2ccccc2)Cc2ccccn2)ccc1-n1cnnn1	none
CCOc1ccc2[nH]c(C)c(CN(C)C)c(=O)c2c1	none | CHT act confirm 53 | HEK293 MP dye -25
COc1ccc(-n2cc(CNCCCN3CCCC3=O)c(-c3ccccc3Cl)n2)cc1	CHT PAM 6.32 | CHT act confirm 18.6 | HEK293 MP dye inactive
CCCn1c(N2CCN(Cc3cccc(C)c3)CC2)nc2c1c(=O)[nH]c(=O)n2C	none | CHT act confirm 12 | HEK293 MP dye -28
Cc1ccc(CC(=O)NCCCc2ccccc2)cc1	none
CCN(Cc1ccccc1)S(=O)(=O)c1ccc(OC)cc1	none
Cc1nc(N=C(N)N)nc2ccccc12	CHT PAM 8.1 | CHT act confirm 67 | HEK293 MP dye -60
CCOC(=O)CC1C(=O)NCCN1C(=O)c1cc2c(=O)n3cccc(C)c3nc2s1 (stereo unspecified)	CHT PAM 6.8 | CHT act confirm 17 | HEK293 MP dye -37
Cc1ccc2cc(C)c(NCCO)nc2c1	CHT PAM 8.1 | CHT act confirm 31 | HEK293 MP dye -52
COc1ccc(NC(=O)c2cccn(CC=C(C)C)c2=O)cc1	none
COc1ccc(N2CCN(CCNC(=O)c3ccc4c(c3)[nH]c(=S)n3c5ccccc5nc43)CC2)cc1	none
COc1ccc(C(=O)C2CCCN(C(=O)c3csc(C(C)=O)c3)C2)c(C)c1 (stereo unspecified)	none
Cc1ccc(CS/C(Nc2ccccc2C)=C(\C#N)C(N)=O)c(C)c1	none
COCCNC(=O)C/C(C)=N/NC(=O)C(=O)NC1CCCCC1	none
CCOc1c(Cl)cc(CNCC(C)C)cc1OC	none
C[N+](C)(C)CC(=O)N1CCN(c2ccc3ccccc3n2)CC1	CHT PAM 8.7 | CHT act confirm 79 | HEK293 MP dye -63
CN=Cc1c(NC)nc2c(C)cccn2c1=O	CHT PAM 9.3 | CHT act confirm 43 | HEK293 MP dye -27
CCC(=O)Nc1cccc(-c2cn3ccccc3n2)c1	none | CHT act confirm 45 | HEK293 MP dye -42
Cn1c(=O)c2c(nc(N3CCN(C(=O)c4ccco4)CC3)n2CCSc2ncccn2)n(C)c1=O	CHT PAM 7.1 | CHT act confirm 57 | HEK293 MP dye -58
